# Measurements: PubChem BioAssay (NCATS)
# Results filed as inconclusive are left out. A call without a number means that no potency is given here. Active and inactive are the calls of the source. Calls follow the shape of the dose curve; as a rule, active = well fitted inhibition curve with a large enough effect; inconclusive = small, poorly fitted or top-dose-only effect; inactive = flat fitted curve, though single readings scatter.
# Tested on: Zika virus NS2B-NS3 protease
# Assay: Primary screen GU AMC qHTS for Zika virus inhibitors (AID 1347154); also: nearly all actives have a fitted effect of over 70% in size
# Conditions: Zika NS2B-NS3 unlinked protease, AMC fluorogenic substrate; series mostly up to 54.1 µM
# In short: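 Fluorogenic AMC-substrate cleavage by noncovalent NS2B-NS3 protease complex (25 nM, pH 8.0 Tris buffer with Tween 20) followed for 15 minutes at room temperature (~20% conversion). Percent inhibition from ex340/em450 signal change, fitted by 4-parameter Hill equation.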
row,Compound,Potency
1,CC1CNc2c(cccc2S(=O)(=O)N[C@@H](CCCN=C(N)N)C(=O)N2CC[C@@H](C)C[C@@H]2C(=O)O)C1 (stereo partly specified),inactive
2,CC(=O)O[C@]1(C(C)=O)CC[C@H]2[C@@H]3C=C(Cl)C4=CC(=O)[C@@H]5C[C@H]5[C@]4(C)[C@@H]3CC[C@@]21C,inactive
3,C[C@@H]1CC=CC=CC=CC=C[C@@H](O[C@@H]2O[C@H](C)[C@@H](O)[C@H](N)[C@H]2O)C[C@@H]2O[C@](O)(C[C@@H](O)C[C@@H]3O[C@@H]3C=CC(=O)O1)C[C@H](O)[C@@H]2C(=O)O,inactive
4,C=CC[N+]1([C@H]2C[C@H]3[C@@H]4CC[C@H]5C[C@H](O)[C@@H](N6CCOCC6)C[C@]5(C)[C@@H]4CC[C@]3(C)[C@H]2OC(C)=O)CCCC1,inactive
5,CN(C)S(=O)(=O)c1ccc2c(c1)C(=Cc1cc3c([nH]1)CCCC3)C(=O)N2,inactive
6,OCCn1cc(-c2ccc3c(c2)CCC3=NO)c(-c2ccncc2)n1,inactive
7,C[C@]12C=CC(=O)C=C1CC[C@@H]1[C@@H]2[C@@H](O)C[C@@]2(C)[C@@H]1CC[C@]2(O)C(=O)CO,inactive
8,CCN(CC)CCCCNc1nc2cc(Cl)c(Cl)cc2nc1-c1ccc(-c2cccs2)s1,inactive
9,C[C@@H]1[C@H](C)CC[C@]2(C(=O)O)CC[C@]3(C)C(=CC[C@@H]4[C@@]5(C)CC[C@H](O)C(C)(C)[C@H]5CC[C@]43C)[C@@H]12,inactive
10,CCCCN(CCCC)CC(O)c1cc(Cl)cc2c1-c1ccc(Cl)cc1C2=Cc1ccc(Cl)cc1 (stereo unspecified),inactive
11,CN(CC=CC#CC(C)(C)C)Cc1cccc2ccccc12,inactive
